Tau fibril FP: blocks human tau fibril formation measured by polarization. P10636. K18 P301L tau heparin fibrillization, Alexa594 FP, 6 h. Potency, µM (titrated, usually from 57.7 µM), without a hit: at the top dose activity, negative = inhibition, actives largely listed as inhibitors. 0.39% of 280,000 active. AID 1468; note: potency is the fitted concentration of half-maximal effect; nearly all actives have a fitted effect of over 55% in size
Target sequence (P10636 561-689 P618L limits assumed): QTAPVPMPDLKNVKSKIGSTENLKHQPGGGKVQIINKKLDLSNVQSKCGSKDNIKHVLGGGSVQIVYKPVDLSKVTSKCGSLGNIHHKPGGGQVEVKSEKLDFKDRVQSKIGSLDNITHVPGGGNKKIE
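Read-out: fluorescence polarization of Alexa 594-labeled tau (0.24 uM), 555 nm excitation, 632 nm emission. Mixtures held 15 uM unlabeled K18 P301L, compound and 20 uM heparin, pH 7 acetate buffer, incubated 6 hr at 37 C.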
Tau fluor cs: counter-screen for tau fibril formation inhibitors; 0.93% of 280,000 active; Potency, µM (titrated, usually from 57.7 µM), for the others: at the top dose activity change, negative = decrease; tau K18 P301L Alexa594 fluorescence, heparin fibrillization; AID 1463; note: potency is the fitted concentration of half-maximal effect; nearly all actives have a fitted effect of over 55% in size
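Human K18 P301L tau (15 uM unlabeled plus 0.24 uM Alexa 594-labeled, final) in 100 mM sodium acetate pH 7 was mixed with compound and 20 uM heparin and incubated 6 hr at 37 C.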
Sfp inh: blocks B. subtilis Sfp PPTase activity; 3.5% of 310,000 active; Potency, µM, without a hit: largest response in the series, negative = inhibition, usual class: inhibitors; Biochemical Sfp PPTase activity, qHTS; Q9F4F7;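 note: the enzyme is Sfp with the accession as filed and its product quenches rhodamine fluorescence; potency is the fitted concentration of half-maximal effect; 0% = enzyme reaction without inhibitor and -100% = no enzyme wells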
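Fluorescence-quenching assay: 15 nM Sfp-PPTase preincubated 15 min at room temperature with compound, then 5 uM rhodamine-CoA and 12.5 uM BHQ-2-labelled YbbR peptide added. Fluorescence (ex 525/em 598 nm) read at start and after 30 min; difference gives rate.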
FBPA coupling cs: counter-screen for Giardia aldolase inhibitors: coupling enzyme system; activity change, negative = inhibition, % at 58.2 µM, hits read low; coupling enzyme system counterscreen, AmpLite Red fluorescence; AID 2472; 0.67% of 290,000 active; in the data active = activity change below about -30%
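Activity here indicates interference with the coupling reaction, not aldolase inhibition. Compounds at 57.5 uM final met coupling enzymes for 10 min at RT; substrate and AmpLite Red detection followed, with a 525/598 nm fluorescence read after 20 min.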
Tau ThT inhib: blocks human tau fibril formation measured by thioflavin T; 2.1% of 270,000 active; recombinant tau K18 P301L (four-repeat tau fragment), heparin-induced fibrillization, ThT fluorescence; Potency, µM (doses to about 57.4 µM), for inactives: top-dose activity, negative = inhibition, hits mostly inhibitors; P10636; note: potency is the fitted concentration of half-maximal effect; nearly all actives have a fitted effect of over 55% in size
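Tau K18 P301L fragment (15 uM unlabeled plus 0.24 uM Alexa 594-labeled) in 100 mM sodium acetate pH 7 with compound, fibrillization induced by 20 uM heparin for 6 hr at 37 C. Thioflavin T (30 uM) added, fluorescence read after 1 hr (ex 450, em 510 nm).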
G9a inh: blocks human histone lysine methyltransferase G9a. Q96KQ7. G9a H3K9 monomethylation, AlphaScreen, 2 h. Potency, µM (doses to about 102 µM), without a hit: at the highest dose activity, negative = inhibition, hits mostly inhibitors. 8.8% of 350,000 active. AID 504332; note: potency is the fitted concentration of half-maximal effect; nearly all actives have a fitted effect of over 75% in size
Target sequence (Q96KQ7 913-1193 limits assumed): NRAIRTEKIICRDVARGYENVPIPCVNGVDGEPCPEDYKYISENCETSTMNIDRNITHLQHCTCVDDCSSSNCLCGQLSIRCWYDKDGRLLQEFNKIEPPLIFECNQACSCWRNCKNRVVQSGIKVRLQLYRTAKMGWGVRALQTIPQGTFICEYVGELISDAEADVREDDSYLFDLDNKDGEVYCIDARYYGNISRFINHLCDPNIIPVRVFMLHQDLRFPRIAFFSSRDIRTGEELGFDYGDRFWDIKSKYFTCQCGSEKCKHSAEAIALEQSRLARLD
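Readings reflect AlphaScreen signal from monomethyl-H3K9 antibody detection. HMT at 20 nM; substrate b-H3K9 500 nM; cofactor SAM 20 uM; 2 h RT reaction; compounds tested as titrations in qHTS with 15 min preincubation.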
Numbers without * were called inactive; u = inconclusive; x = no result given; ! = not active in a repeat; [ ] = another dose, or the depositor's remark. Hits are enriched below; roughly 11% of the tested compounds scored in any of these assays. Unless noted, calls come from the whole dose curve; as a rule, active = well fitted curve in the direction sought with a large enough effect; inconclusive = small, poorly fitted or top-dose-only effect, or another doubt; inactive = no such curve, though single readings can be large; an effect the other way counts as inactive or inconclusive. Unless noted, % is set by controls: 0 for no effect and ±100 for the full control effect.

SMILES	Tau fibril FP	Tau fluor cs	Sfp inh	FBPA coupling cs	Tau ThT inhib	G9a inh
CC(C)SC1=NC(C)(C)C=C(/C=C/c2c(Cl)cccc2Cl)N1	-0.3%	-18.5%	-15.1%	-7.1	u	44.7µM*
Cc1cc(C)cc(C(=O)Nc2ccc(N3CCCC3)cc2)c1	1.5%	-1.1%	50.1µM*	0.9	1.4%	-126.8%
CC(C)CSc1oc(-c2ccco2)nc1S(=O)(=O)c1ccccc1	0.0%	u	-6.3%	1.5	-17.8%	35.5µM*
N#CCC(=O)NNc1c([N+](=O)[O-])cc(C(F)(F)F)cc1[N+](=O)[O-]	6.9%	-3.5%	11.0%	8.9	x	50.1µM*
O=C(O)C1CSC(c2ccccc2Cl)N1C(=O)c1ccc(Cl)cc1 (centres undefined)	10.5%	-3.6%	20.2%	10.0	-8.3%	15.1%[59 µM]
O=C(NNC(=O)c1cnccn1)c1cccc([N+](=O)[O-])c1	7.3%	-1.8%	2.51µM*	0.3	-4.4%	0.562µM*
O=C1C2C(C(=O)N1/N=C/c1cc(Br)cc([N+](=O)[O-])c1O)C1C=CC2C12CC2 (centres undefined)	-1.2%	-18.0%	15.6%	4.0	7.94µM*	u
Cc1nc2cnc(N3CCNCC3)nc2n(C2CC2)c1=O	x	x	11.4%	-0.9	x	-1.9%[12.7 µM]
COc1ccc(OC)c2sc(N3CCN(C(=O)c4ccc5ncsc5c4)CC3)nc12	x	x	x	x	x	39.8µM*
CCS(=O)(=O)c1ccc(N)cc1	10.0%	1.2%	-25.9%	-3.4	-2.4%	3.98µM*
Cc1ccc(NC(=O)CNS(=O)(=O)c2cccs2)cc1F	3.4%	1.8%	9.2%	-9.1	3.1%	79.4µM*
CC(NS(=O)(=O)c1ccccc1)C(=O)Nc1ccc2c(c1)OCCO2 (centres undefined)	x	x	6.2%	x	x	u
Cc1ccccc1NC(=O)CSc1nnc(-c2ccoc2C)n1CCc1ccccc1	2.1%	-7.8%	-14.9%	2.4	-10.2%	79.4µM*
CCOC(=O)c1c(CN2CCN(C)CC2)n(-c2ccccc2)c2cc(Br)c(O)cc12	u	-15.2%	-23.2%	1.2	13.2%	1.3%[12.7 µM]
COC(=O)c1cc(N2CCN(C)CC2)nc2ccccc12	3.8%	1.7%	4.3%	-8.3	-6.0%	11.2µM*
CCOc1ccc(C(C(=O)NC2CCCCC2)N(C(=O)c2csnn2)C2CC2)cc1 (centres undefined)	x	x	4.6%	-0.7	x	30.7%
CC1CC=CC2C1C(=O)N(Cc1ccccc1)C2c1ccoc1 (centres undefined)	x	x	-9.2%	1.9	x	x
CC(C)CNC(=S)N1CCN(Cc2ccc3c(c2)OCO3)CC1	4.4%	-15.7%	79.4µM*	0.2	-11.6%	15.8µM*
O=C(CSc1nnc(CNc2ccccc2)o1)N1CCc2ccccc21	2.0%	-5.7%	14.1%	1.8	-5.6%	14.6%
CC(=O)Nc1ccc(S(=O)(=O)Nc2nc3ccccc3nc2Nc2ccc(N)cc2)cc1	u	u	8.5%	9.7	u	u
COc1ccccc1-n1c(CCn2nc(C)c(Br)c2C)n[nH]c1=S	7.2%	-5.9%	u	0.0	-9.2%	1.12µM*
CCOc1ccccc1NC(=S)Nc1ncccc1C	-4.8%	-15.9%	u	-0.5	-9.8%	10µM*
O=c1cc(-c2ccccc2Cl)oc2c([N+](=O)[O-])ccc(O)c12	1.4%[81.3 µM]	-7.7%[81.3 µM]	-9.9%	0.7	u	-24.2%
O=C(O)c1cccc(Nc2c3ccccc3nc3ccccc23)c1	x	x	1.6%	0.5	x	x
Cc1ccc(S(=O)(=O)NN2Cc3ccccc3C2=N)cc1	3.5%	2.8%	u	-2.3	3.0%	15.8µM*
SMILES	Tau fibril FP	Tau fluor cs	Sfp inh	FBPA coupling cs	Tau ThT inhib	G9a inh
COc1ccc(-c2nc(NC3=NCCCCC3)sc2C)cc1	6.3%	-8.4%	-12.6%	1.3	-3.4%	u
CCCC[C@@H]1CCCO[C@@](C(=O)NCc2ccccc2)(C(F)(F)F)C1	x	x	7.7%	-0.5	x	x
c1cc(NC2CC2)nc(-c2ccoc2)n1	x	x	79.4µM*	-4.0	x	-0.2%[0.501 µM]
COc1ccccc1Nc1nc(-c2cccc([N+](=O)[O-])c2)cs1	1.0%	14.1µM*[quencher]	11.2µM*	-8.1	u	u
COc1ccccc1-n1c(-c2cn(C)nc2C)n[nH]c1=S	-4.1%	-4.7%	56.2µM*	5.4	-7.0%	7.08µM*
Cn1c(=O)c2c(nc(N/N=C/c3ccco3)n2C)n(C)c1=O	9.0%	12.5%	17.8µM*	-4.5	7.8%	x
CCCCNC(=S)NCc1ccc2[nH]c(C)cc2c1	12.9%	u	2.8%	-4.6	-11.2%	u
COc1ccc(CNS(=O)(=O)c2cc3c(cc2C)n(C)c(=O)c(=O)n3C)cc1	-6.8%	-4.3%	x	x	-6.2%	3.3%[59 µM]
COn1c(C)c(C(C)=O)c2c3nonc3ccc21	u	-14.8%	-24.2%	-47.2*	14.1µM*	3.4%
Cc1ccc(S(=O)(=O)c2nc(-c3ccco3)oc2SCc2ccc(F)cc2)cc1	u	u	x	x	-2.8%	u
CC(=O)c1ccc(N2C(=O)C3C4C=CC(CC4)C3C2=O)cc1 (centres undefined)	x	x	2.4%	5.5	x	5.2%
COc1ccc(N2CCN(C(=O)Nc3cccc(C(F)(F)F)c3)CC2)cc1	u	u	6.7%	-0.3	u	12.6µM*
O=C(CSc1ncc2c(n1)-c1cc(Cl)ccc1N(Cc1ccccc1)S2(=O)=O)NCCc1ccccc1	u	-16.9%	x	x	6.6%	2.9%[59 µM]
O=P(O)(O)OP(=O)(O)O	x	x	14.5%	x	x	u
Cc1nn(CCc2nc(-c3ccco3)cs2)c2[nH]c(=O)cc(C(F)(F)F)c12	u	-16.5%	u	6.6	25.1µM*	u
CS(=O)(=O)Nc1cccc(-c2cncnc2NCc2cccs2)c1	6.6%	-20.0%	u	2.3	-16.5%	x
COc1ccc(S(=O)(=O)NCC(c2ccco2)N2CCN(c3ccccc3F)CC2)cc1OC (centres undefined)	-1.5%	-21.9%	x	x	-7.7%	-28.8%[59 µM]
Cc1[nH]c2ccccc2c1SCC(=O)O	8.1%	u	4.9%	1.8	u	u
NC(=O)C1(N2CCCCC2)CCN(C(=S)Nc2ccccc2)CC1	10.0%	-3.2%	-3.6%	2.1	-4.7%	2.6%[59 µM]
CCOc1ccc(C(=O)NCCSc2c(C)[nH]c3ccccc23)cc1OCC	u	14.1µM*[quencher]	x	x	u	-8.0%[59 µM]
Cc1ccc(C(=O)NCC(c2ccc(Cl)cc2)N2CCCCC2)cc1 (centres undefined)	-0.3%	-10.8%	x	x	0.3%	7.1%[59 µM]
COc1ccc(CN(Cc2ccccn2)S(=O)(=O)c2ccc(-n3cnnn3)cc2)cc1	-7.3%	-17.5%	7.7%	-1.5	-13.9%	11.0%

Screening data: PubChem BioAssay, National Center for Advancing Translational Sciences (NCATS)
